Sm TGR block: qHTS Assay for the Inhibitors of Schistosoma Mansoni Peroxiredoxins; Schistosoma mansoni thioredoxin glutathione reductase (TGR), Q962Y6; purified TGR, DTNB reduction, TNB absorbance 405 nm; Potency, µM (top dose mostly 114 µM), for inactives: top-dose activity change, negative = inhibition, actives largely listed as inhibitors; 3% of 360,000 active; AID 485364, 2010; note: potency is the fitted concentration of half-maximal effect; nearly all actives have a fitted effect of over 60% in size
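Kinetic colorimetric format: TGR-catalysed, NADPH-driven DTNB reduction monitored via TNB absorbance. Enzyme dispensed at 20 nM; compound exposure 15 min at room temperature before reaction start.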
FMDV inh: High Throughput Screening for Foot and Mouth Disease Virus Antivirals; FMDV antiviral cell-based qHTS; Potency, µM (doses to about 57.9 µM), inactives show at the top dose activity change, negative = inhibition, actives largely listed as inhibitors; 1.2% of 410,000 active; AID 1159524, 2015; calls by dose curve; tested in HEK293T cells; note: read-out not given here; potency is the fitted concentration of half-maximal effect; nearly all actives have a fitted effect of over 45% in size
HCMV antiviral: qHTS Assay for inhibitors of the human cytomegalovirus (HCMV); HFF cells, HCMV-luciferase reporter, 72 h; hits give low values; activity change, negative = inhibition, % at 57.5 µM; 4.5% of 410,000 active; in the data active = activity change below about -60%; inconclusive = no clear call, values can overlap the other calls; inactive = above about -39%
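Screen run at 2 compound doses on HFFs infected with reporter HCMV, MOI 1 PFU/cell. Luciferase activity from cell lysates at 72 h post infection gave inhibition relative to buffer-only and Salinomycin wells.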
Vaccinia Venus: qHTS for Stage-Specific Inhibitors of Vaccinia Orthopoxvirus: Venus Reporter Primary qHTS; Vaccinia virus Venus reporter expression, fluorescence; Potency, µM (series often up to 36.5 µM), inactives show top-dose activity change, negative = inhibition, usual class: inhibitors; 0.46% of 330,000 active; AID 720580, 2013; calls by dose curve; tested in A549 cells; note: potency is the fitted concentration of half-maximal effect; nearly all actives have a fitted effect of over 30% in size
VACV mCherry inh: qHTS for Stage-Specific Inhibitors of Vaccinia Orthopoxvirus: mCherry Reporter Primary qHTS | Vaccinia virus mCherry reporter infection, fluorescence | Potency, µM (titrated, usually from 36.5 µM), for the others: at the highest dose activity change, negative = inhibition, most hits filed as inhibitors | 0.63% of 310,000 active | AID 720579, 2013; calls by dose curve; tested in A549 cells; note: potency is the fitted concentration of half-maximal effect; nearly all actives have a fitted effect of over 35% in size
HCV inhibitor: qHTS Assay for Inhibitors of Hepatitis C Virus (HCV); Potency, µM (doses to about 41.8 µM), inactives show top-dose activity change, negative = inhibition, usual class: inhibitors; Huh7.5.1 HCVcc-Cre infection, luciferase reporter, 44 h; 3.4% of 340,000 active; AID 651820, 2012; note: potency is the fitted concentration of half-maximal effect
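Luciferase read-out (15 sec integration) after a 15 min room-temperature substrate step quantifies HCVcc-Cre infection. Cells, 1,000 per well, had compound added 4 h post-plating, then virus at ~0.5 moi, and were cultured 44 h.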
* hit, by the source's call; i = inactive; ? = inconclusive; . = no result given; [ ] = remark or other dose. Sampled rows, rich in hits. Any-hit rate of the full collection: about 9.3%. Unless noted, calls come from the whole dose curve; as a rule, active = well fitted curve in the direction sought with a large enough effect; inconclusive = small, poorly fitted or top-dose-only effect, or another doubt; inactive = no such curve, though single readings can be large; an effect the other way counts as inactive or inconclusive. % is set by controls: 0 for no effect and ±100 for the full control effect.

SMILES | Sm TGR block | FMDV inh | HCMV antiviral | Vaccinia Venus | VACV mCherry inh | HCV inhibitor
c1ccc2c(C[C@@H]3CNCCN3CC3CCCCC3)cccc2c1 | -10% | -17% | -63* | ? | ? | ?
Cc1ccc(NC(=O)C(=Cc2ccc(C(=O)O)cc2)C(=O)Nc2ccc(C)cc2C)c(C)c1 | -32% | 11µM* | . | . | . | ?
Fc1ccc(-c2cc(C(F)(F)F)nc(-n3cncn3)n2)cc1 | -1% | -10% | 43 | . | . | ?
COc1ccccc1N1CCN(S(=O)(=O)c2c[nH]c(=O)[nH]c2=O)CC1 | ? | 10% | -7 | -4% | -13% | -1%
COC(=O)[C@]12CCCCC=C1N(Cc1ccc(Cl)cc1Cl)C(=O)[C@H](CC(=O)NCc1ccc(C)o1)C2 | . | -15% | -34 | -1% | 33% | .
Cc1ccc(S(=O)(=O)N2CCNC(=O)CC2)cc1 | -3% | 4% | 37 | -15% | -6% | 23%
CCN1CCN(c2nc(-c3ccccn3)nc3ccccc23)CC1 | 6% | -6% | -29 | . | . | -24%
NC(=O)C1CCN(CC(=O)N2N=CCC2c2ccccc2)CC1 (stereo not given) | 14% | 2% | -103* | -7% | i | 13%
O=C(/C=C/c1ccco1)c1ccccc1O | 32µM* | 30% | -38 | 2% | 8% | -11%
CCOC(=O)C1CCCN(C(=O)CSc2ccc(NC(C)=O)cc2)C1 (stereo not given) | 3% | 6% | -20 | -6% | i | 12%
Cc1nnc(Sc2cc(NCCCO)c([N+](=O)[O-])c3nonc23)s1 | 0.32µM* | ? | 57 | 1% | i | 10µM*
CCCNC(=O)N1CCN(c2nc(C(C)C)c3c(c2C#N)CC(C)(C)OC3)CC1 | 5% | ? | -66* | ? | -9% | ?
O=C(Cc1cccc2ccccc12)Nc1cc(C(=O)O)cc(C(=O)O)c1 | -1% | 7% | 38 | . | . | 11%
O=C(Nc1ccccc1N1CCOCC1)c1cc(Br)c(Br)s1 | 11% | -20% | -18 | 3% | -11% | 1%
COC(=O)c1cc(Cl)cc2c(C)c(C3(O)CCCCC3)[nH]c12 | 5% | ? | 27 | -20% | -28% | 8.9µM*
O=C(N/N=C/c1ccc(F)cc1)c1cc(-c2ccco2)nc2ccccc12 | 11µM* | 4% | 95 | ? | ? | -17%
O=C(NC1CC1)C1CCN(c2ncccn2)CC1 | 0% | -8% | 17 | -8% | -19% | 7%
COC(=O)[C@]1(C)N[C@H](CN(C)C(=O)Nc2ccc(Cl)cc2)[C@@H]2C(=O)N(Cc3ccccc3)C(=O)[C@@H]21 | . | -23% | 2 | -16% | -6% | 17%
COc1ccc(CNC(=O)c2ccc(-n3cncn3)c3ccoc23)cc1OC | . | -4% | 3 | -10% | 8% | .
CSc1ccc(Cn2nnc(C(=O)Nc3ccc(C)cc3Cl)c2N)cc1 | 7% | 64% | -78* | -30% | -16% | .
CC(/C=C/c1ccco1)=N/NC(=O)OC(C)(C)C | 40µM* | 34% | 27 | 11% | i | 5%
CC(C)c1nnc(NC(=O)CSc2nc3ccccc3s2)s1 | 3% | 19% | -73* | . | . | 11%
C[C@@H]1CN([C@H](C)CO)C(=O)CCCn2nncc2CO[C@H]1CN(C)S(=O)(=O)c1cccc(C#N)c1 | . | -5% | -9 | 5µM* | ? | .
COC1C(O)C(C)OC(OC2C(Oc3cccc4c(O)c5c(=O)oc6ccc(C)c7c(=O)oc(c34)c5c67)OC(C)C(O)C2O)C1O (stereo not given) | . | ? | -97* | -9% | -14% | ?
CCN(CC)c1ccc(C(=O)n2cnc3ccccc32)cc1 | 0% | -11% | -3 | ? | 14µM* | ?
CCOc1ccccc1N1CC(C(=O)NCCOc2ccccc2OC)CC1=O (stereo not given) | -24% | -7% | 65 | -16% | i | 1%
Cc1cc2cc(CN(CCN(C)C)C(=S)NCc3ccco3)c(=O)[nH]c2cc1C | 11%[57.1 µM] | -22% | ? | -27% | i | -23%
COc1ccc(Cn2c(C(=O)O)c(CNCCc3ccccc3Cl)c3ccc(C)cc32)cc1 | 4% | -54% | -105* | ? | ? | .
COc1ccc(CN2C(=O)c3cccnc3C2O)cc1 (stereo not given) | -4% | -15% | 0 | . | . | 5%
Cc1csc(NC(=O)/C=C/c2ccc(C)o2)n1 | 20µM* | 2% | 37 | -7% | -8% | 11%
